Assays:
[1] = target: RAC-alpha serine/threonine-protein kinase (Homo sapiens) (UniProt P31749); settings: at 0.1 µM
[2] = target: RAC-alpha serine/threonine-protein kinase (Homo sapiens) (UniProt P31749); settings: at 1 µM
[3] = target: RAC-beta serine/threonine-protein kinase (Homo sapiens) (UniProt P31751); settings: at 0.1 µM
[4] = target: RAC-beta serine/threonine-protein kinase (Homo sapiens) (UniProt P31751); settings: at 1 µM
[5] = target: RAC-gamma serine/threonine-protein kinase (Homo sapiens) (UniProt Q9Y243); settings: at 0.1 µM
[6] = target: RAC-gamma serine/threonine-protein kinase (Homo sapiens) (UniProt Q9Y243); settings: at 1 µM
[7] = target: G protein-coupled receptor kinase 6 (Homo sapiens) (UniProt P43250); settings: at 0.1 µM
[8] = target: G protein-coupled receptor kinase 6 (Homo sapiens) (UniProt P43250); settings: at 1 µM
[9] = target: T1, Rhodopsin kinase GRK7 (Homo sapiens) (UniProt Q8WTQ7); settings: at 0.1 µM
T1 sequence (whole entry): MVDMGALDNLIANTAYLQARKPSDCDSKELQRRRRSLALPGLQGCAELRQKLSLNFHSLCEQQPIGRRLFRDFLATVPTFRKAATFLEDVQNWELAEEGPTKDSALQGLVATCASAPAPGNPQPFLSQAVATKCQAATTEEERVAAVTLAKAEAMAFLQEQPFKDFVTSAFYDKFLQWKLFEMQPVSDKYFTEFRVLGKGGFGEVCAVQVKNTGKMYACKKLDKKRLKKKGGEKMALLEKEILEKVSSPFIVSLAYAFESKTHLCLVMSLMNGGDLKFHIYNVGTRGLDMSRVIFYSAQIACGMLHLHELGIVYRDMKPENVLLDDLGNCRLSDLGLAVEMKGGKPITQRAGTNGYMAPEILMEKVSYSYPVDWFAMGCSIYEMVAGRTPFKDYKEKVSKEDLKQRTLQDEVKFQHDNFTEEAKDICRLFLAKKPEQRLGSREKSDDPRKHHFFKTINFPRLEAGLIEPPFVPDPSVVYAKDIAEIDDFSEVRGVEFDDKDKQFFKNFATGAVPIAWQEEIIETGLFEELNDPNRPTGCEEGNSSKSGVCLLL

[10] = target: T1, Rhodopsin kinase GRK7 (Homo sapiens); settings: at 1 µM
[11] = target: Serine/threonine-protein kinase MRCK alpha (Homo sapiens) (UniProt Q5VT25); settings: at 0.1 µM
[12] = target: Serine/threonine-protein kinase MRCK alpha (Homo sapiens) (UniProt Q5VT25); settings: at 1 µM
[13] = target: Serine/threonine-protein kinase MRCK beta (Homo sapiens) (UniProt Q9Y5S2); settings: at 0.1 µM
[14] = target: Serine/threonine-protein kinase MRCK beta (Homo sapiens) (UniProt Q9Y5S2); settings: at 1 µM
[15] = target: Ribosomal protein S6 kinase alpha-5 (Homo sapiens) (UniProt O75582); settings: at 0.1 µM
[16] = target: Ribosomal protein S6 kinase alpha-5 (Homo sapiens) (UniProt O75582); settings: at 1 µM
[17] = target: Ribosomal protein S6 kinase alpha-4 (Homo sapiens) (UniProt O75676); settings: at 0.1 µM
[18] = target: Ribosomal protein S6 kinase alpha-4 (Homo sapiens) (UniProt O75676); settings: at 1 µM
[19] = target: Ribosomal protein S6 kinase beta-1 (Homo sapiens) (UniProt P23443); settings: at 0.1 µM
[20] = target: Ribosomal protein S6 kinase beta-1 (Homo sapiens) (UniProt P23443); settings: at 1 µM

RAC-gamma serine/threonine-protein kinase (Homo sapiens), sequence (Q9Y243 whole entry): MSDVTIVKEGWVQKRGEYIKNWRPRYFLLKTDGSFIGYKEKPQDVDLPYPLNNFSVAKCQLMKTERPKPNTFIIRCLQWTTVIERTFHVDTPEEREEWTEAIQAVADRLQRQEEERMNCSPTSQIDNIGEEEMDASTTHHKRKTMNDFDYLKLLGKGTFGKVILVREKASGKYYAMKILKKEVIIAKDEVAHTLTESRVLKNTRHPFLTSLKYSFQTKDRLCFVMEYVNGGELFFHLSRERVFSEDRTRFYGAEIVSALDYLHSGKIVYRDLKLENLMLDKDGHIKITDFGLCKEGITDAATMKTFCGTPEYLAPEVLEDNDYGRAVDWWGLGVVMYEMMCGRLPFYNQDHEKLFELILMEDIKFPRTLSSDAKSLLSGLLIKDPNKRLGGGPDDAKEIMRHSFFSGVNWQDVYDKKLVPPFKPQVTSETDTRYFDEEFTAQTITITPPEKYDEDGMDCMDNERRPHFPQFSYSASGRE
RAC-alpha serine/threonine-protein kinase (Homo sapiens), sequence (P31749 whole entry): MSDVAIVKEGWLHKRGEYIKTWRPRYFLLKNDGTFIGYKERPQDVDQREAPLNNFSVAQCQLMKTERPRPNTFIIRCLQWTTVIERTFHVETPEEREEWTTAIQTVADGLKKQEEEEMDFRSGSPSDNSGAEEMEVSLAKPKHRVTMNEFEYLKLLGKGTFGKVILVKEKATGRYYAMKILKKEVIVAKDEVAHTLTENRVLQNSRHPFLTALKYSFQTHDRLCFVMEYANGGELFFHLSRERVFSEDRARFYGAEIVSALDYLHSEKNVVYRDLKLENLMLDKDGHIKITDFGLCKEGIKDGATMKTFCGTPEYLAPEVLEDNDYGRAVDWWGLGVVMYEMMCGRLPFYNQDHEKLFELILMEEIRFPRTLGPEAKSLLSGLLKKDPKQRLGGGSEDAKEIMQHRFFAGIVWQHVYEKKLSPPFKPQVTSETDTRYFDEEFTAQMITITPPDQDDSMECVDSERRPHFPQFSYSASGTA
Ribosomal protein S6 kinase alpha-5 (Homo sapiens), sequence (O75582 whole entry, looked up): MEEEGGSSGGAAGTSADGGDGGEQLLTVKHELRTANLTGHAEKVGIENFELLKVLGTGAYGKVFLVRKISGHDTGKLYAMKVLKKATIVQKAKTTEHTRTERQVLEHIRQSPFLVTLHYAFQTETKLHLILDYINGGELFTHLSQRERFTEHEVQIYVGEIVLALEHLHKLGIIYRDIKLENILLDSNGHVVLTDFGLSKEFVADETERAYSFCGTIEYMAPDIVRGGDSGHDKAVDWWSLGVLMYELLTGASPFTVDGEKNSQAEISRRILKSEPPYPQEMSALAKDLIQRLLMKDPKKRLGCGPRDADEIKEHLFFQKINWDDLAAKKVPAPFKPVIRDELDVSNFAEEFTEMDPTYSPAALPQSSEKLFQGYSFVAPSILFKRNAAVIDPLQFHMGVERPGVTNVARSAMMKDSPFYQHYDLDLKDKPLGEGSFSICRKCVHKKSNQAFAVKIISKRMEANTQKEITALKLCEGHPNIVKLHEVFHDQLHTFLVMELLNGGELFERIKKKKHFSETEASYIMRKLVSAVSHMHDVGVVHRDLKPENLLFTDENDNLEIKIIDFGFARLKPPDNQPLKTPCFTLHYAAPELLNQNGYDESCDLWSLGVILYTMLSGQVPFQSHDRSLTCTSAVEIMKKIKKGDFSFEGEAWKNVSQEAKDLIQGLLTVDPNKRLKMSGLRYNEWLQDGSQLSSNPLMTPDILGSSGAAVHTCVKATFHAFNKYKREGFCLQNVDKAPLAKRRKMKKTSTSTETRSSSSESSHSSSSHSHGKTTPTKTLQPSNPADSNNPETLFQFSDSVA
Serine/threonine-protein kinase MRCK beta (Homo sapiens), sequence (Q9Y5S2 whole entry): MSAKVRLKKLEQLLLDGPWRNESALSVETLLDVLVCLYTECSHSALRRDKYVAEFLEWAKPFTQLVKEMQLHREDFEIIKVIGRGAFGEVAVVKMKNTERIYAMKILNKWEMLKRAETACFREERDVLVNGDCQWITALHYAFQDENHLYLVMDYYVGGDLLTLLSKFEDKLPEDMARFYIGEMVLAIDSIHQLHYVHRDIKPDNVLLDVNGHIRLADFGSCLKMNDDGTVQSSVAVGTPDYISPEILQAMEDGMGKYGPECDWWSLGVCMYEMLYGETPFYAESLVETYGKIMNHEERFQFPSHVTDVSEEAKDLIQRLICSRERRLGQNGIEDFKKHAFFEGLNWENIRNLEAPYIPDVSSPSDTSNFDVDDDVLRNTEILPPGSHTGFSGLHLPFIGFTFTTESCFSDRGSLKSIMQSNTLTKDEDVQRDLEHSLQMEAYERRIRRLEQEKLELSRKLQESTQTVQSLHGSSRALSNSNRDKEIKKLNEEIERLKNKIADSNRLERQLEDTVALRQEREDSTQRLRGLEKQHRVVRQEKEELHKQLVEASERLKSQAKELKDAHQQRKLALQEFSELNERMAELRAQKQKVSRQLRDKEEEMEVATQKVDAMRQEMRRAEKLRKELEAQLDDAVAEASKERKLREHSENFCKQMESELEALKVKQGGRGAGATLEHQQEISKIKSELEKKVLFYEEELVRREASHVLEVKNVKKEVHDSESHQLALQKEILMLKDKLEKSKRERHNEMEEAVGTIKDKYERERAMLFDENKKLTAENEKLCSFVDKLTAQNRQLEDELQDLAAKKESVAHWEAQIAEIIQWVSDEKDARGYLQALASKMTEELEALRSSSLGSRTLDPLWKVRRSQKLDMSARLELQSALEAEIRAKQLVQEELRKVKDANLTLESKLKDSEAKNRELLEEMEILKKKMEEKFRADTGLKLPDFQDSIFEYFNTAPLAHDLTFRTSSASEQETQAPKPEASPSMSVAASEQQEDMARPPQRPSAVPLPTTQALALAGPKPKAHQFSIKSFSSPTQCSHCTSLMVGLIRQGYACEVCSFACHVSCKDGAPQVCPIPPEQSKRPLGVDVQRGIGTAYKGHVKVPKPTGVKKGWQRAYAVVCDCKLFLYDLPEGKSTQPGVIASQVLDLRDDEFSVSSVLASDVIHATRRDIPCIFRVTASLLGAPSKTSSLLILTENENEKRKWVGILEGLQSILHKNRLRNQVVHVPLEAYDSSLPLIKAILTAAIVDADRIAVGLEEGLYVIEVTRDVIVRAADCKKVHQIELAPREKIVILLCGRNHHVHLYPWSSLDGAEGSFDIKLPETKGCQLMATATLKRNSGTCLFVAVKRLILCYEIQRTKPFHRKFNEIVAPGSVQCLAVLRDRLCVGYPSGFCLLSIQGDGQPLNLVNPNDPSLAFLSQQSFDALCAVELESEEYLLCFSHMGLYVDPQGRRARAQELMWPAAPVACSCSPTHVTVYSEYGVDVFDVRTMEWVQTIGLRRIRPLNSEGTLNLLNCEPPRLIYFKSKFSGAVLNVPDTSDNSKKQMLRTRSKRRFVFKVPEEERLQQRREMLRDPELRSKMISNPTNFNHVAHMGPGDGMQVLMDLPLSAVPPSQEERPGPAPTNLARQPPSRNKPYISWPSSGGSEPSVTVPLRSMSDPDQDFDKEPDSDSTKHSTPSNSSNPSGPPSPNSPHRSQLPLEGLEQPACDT
Ribosomal protein S6 kinase beta-1 (Homo sapiens), sequence (P23443 whole entry, looked up): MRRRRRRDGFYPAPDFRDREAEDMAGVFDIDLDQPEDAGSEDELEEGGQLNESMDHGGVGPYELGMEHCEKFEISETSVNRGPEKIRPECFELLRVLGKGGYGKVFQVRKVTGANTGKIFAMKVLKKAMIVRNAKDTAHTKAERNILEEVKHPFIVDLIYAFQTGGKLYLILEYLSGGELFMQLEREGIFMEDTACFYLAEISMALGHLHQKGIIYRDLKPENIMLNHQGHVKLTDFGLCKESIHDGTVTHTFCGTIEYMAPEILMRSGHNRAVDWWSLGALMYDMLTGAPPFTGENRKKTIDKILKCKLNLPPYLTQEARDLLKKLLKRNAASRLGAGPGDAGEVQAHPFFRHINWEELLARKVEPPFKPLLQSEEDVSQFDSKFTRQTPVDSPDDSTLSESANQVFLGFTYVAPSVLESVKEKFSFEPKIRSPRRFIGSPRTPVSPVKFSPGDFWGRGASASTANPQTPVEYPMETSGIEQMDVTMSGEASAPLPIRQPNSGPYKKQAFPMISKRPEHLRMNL
G protein-coupled receptor kinase 6 (Homo sapiens), sequence (P43250 whole entry, looked up): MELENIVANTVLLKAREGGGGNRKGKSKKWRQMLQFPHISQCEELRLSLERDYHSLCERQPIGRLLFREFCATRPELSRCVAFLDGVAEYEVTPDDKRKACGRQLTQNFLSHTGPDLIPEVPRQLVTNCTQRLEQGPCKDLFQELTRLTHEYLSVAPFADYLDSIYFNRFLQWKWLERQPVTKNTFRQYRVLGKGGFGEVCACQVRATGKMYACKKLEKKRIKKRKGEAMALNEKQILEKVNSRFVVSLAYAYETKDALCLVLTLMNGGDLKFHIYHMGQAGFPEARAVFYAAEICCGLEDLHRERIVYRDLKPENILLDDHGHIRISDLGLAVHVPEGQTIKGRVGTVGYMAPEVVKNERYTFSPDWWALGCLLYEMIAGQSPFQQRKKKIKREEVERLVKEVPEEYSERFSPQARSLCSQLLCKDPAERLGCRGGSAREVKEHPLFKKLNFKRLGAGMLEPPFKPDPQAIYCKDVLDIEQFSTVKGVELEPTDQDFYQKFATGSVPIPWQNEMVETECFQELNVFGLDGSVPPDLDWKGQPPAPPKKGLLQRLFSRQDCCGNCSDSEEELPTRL
RAC-beta serine/threonine-protein kinase (Homo sapiens), sequence (P31751 whole entry): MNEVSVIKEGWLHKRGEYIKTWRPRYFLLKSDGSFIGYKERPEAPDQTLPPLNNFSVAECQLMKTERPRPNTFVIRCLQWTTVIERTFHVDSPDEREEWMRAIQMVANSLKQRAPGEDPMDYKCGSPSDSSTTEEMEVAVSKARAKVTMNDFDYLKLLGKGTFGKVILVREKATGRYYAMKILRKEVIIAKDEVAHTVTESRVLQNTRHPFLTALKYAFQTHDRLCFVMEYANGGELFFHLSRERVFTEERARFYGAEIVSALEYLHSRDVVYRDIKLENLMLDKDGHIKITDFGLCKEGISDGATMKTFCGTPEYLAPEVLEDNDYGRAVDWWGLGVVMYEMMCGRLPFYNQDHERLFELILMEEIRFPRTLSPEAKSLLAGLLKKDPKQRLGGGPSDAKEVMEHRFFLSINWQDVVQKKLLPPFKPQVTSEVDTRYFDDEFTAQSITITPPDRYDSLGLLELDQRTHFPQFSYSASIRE

Row | SMILES | inhibition [1] [%] | inhibition [2] [%] | inhibition [3] [%] | inhibition [4] [%] | inhibition [5] [%] | inhibition [6] [%] | inhibition [7] [%] | inhibition [8] [%] | inhibition [9] [%] | inhibition [10] [%] | inhibition [11] [%] | inhibition [12] [%] | inhibition [13] [%] | inhibition [14] [%] | inhibition [15] [%] | inhibition [16] [%] | inhibition [17] [%] | inhibition [18] [%] | inhibition [19] [%] | inhibition [20] [%]
1 | COc1cccc(-n2ncc3c(N/N=C/c4ccncc4)ncnc32)c1 | 0.24 | -0.78 | 1.42 | -0.44 | 3.63 | 0.47 | 1.7 | 1.85 | 5.1 | 5.17 | -0.11 | 3.78 | 0.53 | 0.77 | 3.86 | 4.1 | 2.47 | 4.26 | 2.67 | 7.24
2 | CCn1c(-c2nonc2N)nc2c(C#CC(C)(C)O)nc(O[C@@H](CN)c3ccccc3)cc21 | 93.7 | 96.4 | – | – | 93.3 | 95 | 1.13 | 1.51 | 3 | 114 | 29 | 72.8 | 20.8 | 66.2 | 8.67 | 51.3 | 15 | 61.3 | 13.1 | 58.4
3 | CCn1c(-c2nonc2N)nc2c(C#CC(C)(C)O)ncc(OCC3CCNCC3)c21 | 60.7 | 88.2 | 74.2 | 89.3 | 57.7 | 86 | 4.53 | 11.1 | 5.08 | 23.3 | 3.52 | 33.2 | 2.36 | 21.1 | 2.98 | 16.2 | 4.39 | 19.2 | 3.1 | 15.4
4 | COc1cc(C=NNc2ncnc3c2cnn3Cc2ccccc2)ccc1O | -2.34 | -2.35 | -3.56 | -1.08 | -2.66 | -1.29 | -3.93 | -0.64 | – | -3.65 | 1.44 | -1.07 | 1.9 | 4.11 | 2.29 | 3 | 1.75 | 4.49 | -1.02 | -0.11
5 | NS(=O)(=O)c1ccc(N/C=C2\C(=O)Nc3ccc4ncsc4c32)cc1 | 0.54 | 0.61 | 2.08 | 2.38 | 0.65 | 3.15 | 4.87 | 18.7 | 8.46 | 6.58 | -1.47 | 10.5 | 0.46 | 5.66 | 5.1 | 12.2 | 15.3 | 50.9 | 1.92 | 13.5
6 | Cc1cc(-c2ccco2)cc(C)c1/C=C/c1cncc(-c2nn[nH]n2)c1 | -0.08 | -0.39 | -0.63 | 0.09 | -0.47 | – | -3.85 | – | 11.8 | 49.9 | -2.3 | -3.4 | 0.22 | -0.72 | -0.62 | -1.54 | 0.13 | 1.02 | 0.97 | -0.33
7 | COc1cccc(COc2cc(-n3cnc4ccccc43)sc2C(N)=O)c1 | 2.26 | 0.35 | – | 2.81 | -0.85 | -1.8 | 0.1 | 0.82 | 4.74 | -0.33 | -5.2 | -1.17 | -0.37 | 0.51 | 0.54 | -1.08 | 1.36 | -0.28 | 0.45 | -0.53
8 | NC(=O)c1sc(-n2cnc3cc(C(F)(F)F)ccc32)cc1OCc1ccccc1Br | 0.26 | 0.43 | -0.81 | 0.47 | 0.03 | – | 3.71 | 1.08 | 5.6 | 5.78 | -1.08 | -4.81 | 0.07 | 0.13 | 0.28 | -0.19 | 2.32 | 1.32 | 1.25 | -0.49
9 | Nc1nonc1-c1nc2cnccc2n1C1CCCCC1 | 3.37 | 37.4 | 1.24 | 22.4 | 3.35 | 32.3 | -0.4 | 2.07 | -7.5 | 2.63 | 18.6 | 65.9 | 29.6 | 72 | 76.5 | 85.2 | 59.6 | 83 | 72.6 | 91.2
10 | NS(=O)(=O)c1ccc(-c2ccc3c(NC(=O)C4CC4)n[nH]c3c2)cc1 | 0.97 | 1 | 1.38 | 0.67 | 0.25 | -0.65 | 0.33 | -2.37 | -0.74 | – | -0.42 | -1.48 | 0.24 | 1.84 | 3.18 | 7.98 | -0.31 | 4.18 | 0.95 | 2.84
11 | COc1cc2c(cc1Nc1nc(Nc3ccsc3C(N)=O)c3cc[nH]c3n1)N(C(=O)CN(C)C)CCC2 | -0.27 | -0.06 | 2.64 | 0.91 | 2.81 | 4.75 | 27.5 | 82.8 | 22.1 | 60.3 | -2.47 | -0.12 | -0.68 | -0.44 | 2.59 | -0.04 | 2.53 | -0.18 | 1.15 | 0.53
12 | CCn1c(-c2nonc2N)nc2c(C#CCN)ncc(OCCCN)c21 | -0.6 | 10.9 | -0.31 | 12.8 | 1.83 | 10 | -5.01 | 6.23 | 0.4 | 7.43 | 6.68 | 13.4 | 6.58 | 23.4 | 12.1 | 51.5 | 12.9 | 52 | 7.3 | 44.7
13 | Fc1ccc(-c2ncn(C3CCNCC3)c2-c2ccnc(Oc3ccccc3)n2)cc1 | -3.52 | -2.95 | -2.98 | – | -3.09 | 4.46 | -2.07 | 1.13 | 8.55 | -1.71 | -3.2 | -1.87 | -0.1 | -0.81 | -1.31 | -2.46 | 1.09 | 0.21 | 1.34 | 7.24
14 | CCn1c(-c2nonc2N)nc2c(C#CC(C)(C)O)ncc(OC[C@@H]3CCCN3)c21 | 68.2 | 91.1 | 79.7 | – | 67.5 | 90.4 | -2.91 | 0.91 | 6.42 | 14 | -1.54 | 23.5 | 2.11 | 19.5 | 0.57 | 7.89 | 3.2 | 17.5 | 3.87 | 25.4

Source: ChEMBL document CHEMBL1961873, “Compounds: GSK PKIS; Assays: Nanosyn kinase panel” (2012)
